# Measured values taken from PubChem BioAssay.
# Active and inactive are the calls of the source. Unless noted, how the calls were made is not given here.
# Assays:
# [1] = anti-His antibody binders, primary screen, artefact control for SMM control protein annotation, biochemical, small-molecule microarray, 635 nm fluorescence (AID 1128); conditions: anti-His Alexa647 antibody binding, higher = more signal;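 further: score merges feature fluorescence with signal-to-noise for each printed compound spot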
# [2] = system: Human papillomavirus type 1a E7 protein (residues 1-88); experiment: HPV1a E7 small-molecule binders, primary screen, biochemical, small-molecule microarray, residues 1-88, 635 nm (AID 1129); conditions: small-molecule microarray binding, fluorescence 635 nm; higher = more signal
# [3] = molecular target: Focal adhesion kinase 1 (Homo sapiens) (UniProt Q05397); experiment: small-molecule microarray binders of FAK, primary screen, biochemical, 635/667 nm fluorescence, BSA, DTT (AID 1130); conditions: PTK2 binding, 635 nm fluorescence, higher = more signal;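 further: composite of spot emission at 667 nm and signal to noise over triplicate slides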
# Sequence of Focal adhesion kinase 1 (Homo sapiens) (Q05397 whole entry, looked up): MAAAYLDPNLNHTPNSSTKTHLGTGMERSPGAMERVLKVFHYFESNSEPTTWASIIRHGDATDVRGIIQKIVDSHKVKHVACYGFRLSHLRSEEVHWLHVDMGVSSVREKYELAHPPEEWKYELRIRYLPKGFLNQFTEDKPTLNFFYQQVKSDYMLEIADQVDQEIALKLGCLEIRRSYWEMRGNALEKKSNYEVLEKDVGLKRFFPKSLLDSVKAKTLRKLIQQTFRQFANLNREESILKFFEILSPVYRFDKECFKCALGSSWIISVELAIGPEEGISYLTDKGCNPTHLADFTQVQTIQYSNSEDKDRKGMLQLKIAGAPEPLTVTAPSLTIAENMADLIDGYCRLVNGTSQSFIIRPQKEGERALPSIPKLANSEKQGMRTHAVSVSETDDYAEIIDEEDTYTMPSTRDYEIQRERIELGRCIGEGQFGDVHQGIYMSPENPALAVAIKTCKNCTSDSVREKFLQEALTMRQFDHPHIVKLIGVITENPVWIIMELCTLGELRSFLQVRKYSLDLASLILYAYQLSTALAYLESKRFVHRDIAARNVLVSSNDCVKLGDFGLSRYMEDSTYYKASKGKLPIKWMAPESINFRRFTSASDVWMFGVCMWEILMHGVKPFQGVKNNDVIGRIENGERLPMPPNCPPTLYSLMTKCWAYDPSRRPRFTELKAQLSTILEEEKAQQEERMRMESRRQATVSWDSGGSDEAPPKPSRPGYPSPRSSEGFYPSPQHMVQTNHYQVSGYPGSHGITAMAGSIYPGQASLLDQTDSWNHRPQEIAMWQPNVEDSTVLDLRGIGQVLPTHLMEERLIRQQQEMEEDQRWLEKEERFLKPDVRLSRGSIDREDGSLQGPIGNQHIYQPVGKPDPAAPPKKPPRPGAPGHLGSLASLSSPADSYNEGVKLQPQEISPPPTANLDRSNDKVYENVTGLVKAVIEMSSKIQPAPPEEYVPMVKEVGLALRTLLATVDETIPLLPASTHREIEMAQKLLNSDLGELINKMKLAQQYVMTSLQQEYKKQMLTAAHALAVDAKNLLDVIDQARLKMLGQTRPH
# [4] = system: Fibrinogen (Alexa647-labelled); experiment: fibrinogen binders on compound microarrays, profiling panel, artefact control for SMM control-protein annotation, biochemical, small-molecule microarray, 635/667 nm fluorescence (AID 1131); conditions: fibrinogen-A647 binding fluorescence, higher = more signal;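 further: z-score merges 667 nm fluorescence with per-spot signal-to-noise over triplicate slides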
# [5] = molecular target: Follistatin (Homo sapiens) (UniProt P19883); experiment: follistatin binders on small-molecule microarrays, primary screen, biochemical, small-molecule microarray, 635/667 nm fluorescence (AID 1132); conditions: FST binding, 635 nm fluorescence, higher = more signal
# Sequence of Follistatin (Homo sapiens) (P19883 whole entry, looked up): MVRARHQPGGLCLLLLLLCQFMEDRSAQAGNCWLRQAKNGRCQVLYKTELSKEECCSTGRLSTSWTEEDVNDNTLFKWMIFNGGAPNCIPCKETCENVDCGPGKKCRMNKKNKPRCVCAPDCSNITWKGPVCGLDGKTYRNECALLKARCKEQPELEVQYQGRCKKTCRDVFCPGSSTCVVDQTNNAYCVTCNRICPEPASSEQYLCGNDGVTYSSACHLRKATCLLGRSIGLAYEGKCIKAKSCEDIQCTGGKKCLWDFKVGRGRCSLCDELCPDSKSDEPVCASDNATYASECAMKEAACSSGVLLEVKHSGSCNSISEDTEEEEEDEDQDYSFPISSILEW
# [6] = molecular target: Fibroblast growth factor 2 (Homo sapiens) (UniProt P09038); experiment: FGF2 binders on small-molecule microarrays, primary screen, biochemical, small-molecule microarray, 635/667 nm fluorescence (AID 1133); conditions: small-molecule microarray binding, FGF2, fluorescence 635/667; higher = more signal
# Sequence of Fibroblast growth factor 2 (Homo sapiens) (P09038 whole entry, looked up): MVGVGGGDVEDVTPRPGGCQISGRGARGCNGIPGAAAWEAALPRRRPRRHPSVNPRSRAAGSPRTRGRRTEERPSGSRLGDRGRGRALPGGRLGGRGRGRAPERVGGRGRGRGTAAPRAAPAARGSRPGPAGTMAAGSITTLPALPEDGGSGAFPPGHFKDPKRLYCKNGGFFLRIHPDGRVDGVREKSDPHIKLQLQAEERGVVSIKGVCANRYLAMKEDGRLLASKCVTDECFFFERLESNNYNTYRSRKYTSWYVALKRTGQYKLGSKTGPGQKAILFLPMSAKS
# [7] = mitochondrial membrane potential change in A549 cells, profiling panel, cell-based, JC-1 fluorescence, basal, 24 h, 100 nL (AID 1138); conditions: higher = more signal;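 further: A549 lung adenocarcinoma cells under basal conditions with no added stimulus; test concentration not given here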
# Lefty1 = Lefty1 binders on small-molecule microarrays, primary screen, biochemical, small-molecule microarray, 635/667 nm fluorescence (AID 1139); conditions: small-molecule microarray binding, fluorescence 635/667; higher = more signal
# [8] = system: wheat germ agglutinin (Triticum aestivum), Alexa647-labelled; experiment: wheat germ agglutinin binders on compound microarrays, profiling panel, artefact control for SMM control-protein annotation, biochemical, small-molecule microarray, 635/667 nm fluorescence (AID 1140); conditions: WGA-A647 binding, 635 nm fluorescence, higher = more signal;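 further: score merges 667 nm feature emission with signal to noise over triplicate slides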
# [9] = molecular target: Luciferin 4-monooxygenase (Photinus pyralis) (UniProt P08659); experiment: firefly luciferase enzyme inhibitors, primary screen, biochemical, luminescence, purified enzyme, 2006 set (AID 1141); conditions: SteadyGlo luminescence, 30 min, higher = more signal, called active from +8 up or from −8 down;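 further: cell-free assay with purified firefly luciferase at 100 ng per well in PBS; test concentration not given here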
# Sequence of Luciferin 4-monooxygenase (Photinus pyralis) (P08659 whole entry, looked up): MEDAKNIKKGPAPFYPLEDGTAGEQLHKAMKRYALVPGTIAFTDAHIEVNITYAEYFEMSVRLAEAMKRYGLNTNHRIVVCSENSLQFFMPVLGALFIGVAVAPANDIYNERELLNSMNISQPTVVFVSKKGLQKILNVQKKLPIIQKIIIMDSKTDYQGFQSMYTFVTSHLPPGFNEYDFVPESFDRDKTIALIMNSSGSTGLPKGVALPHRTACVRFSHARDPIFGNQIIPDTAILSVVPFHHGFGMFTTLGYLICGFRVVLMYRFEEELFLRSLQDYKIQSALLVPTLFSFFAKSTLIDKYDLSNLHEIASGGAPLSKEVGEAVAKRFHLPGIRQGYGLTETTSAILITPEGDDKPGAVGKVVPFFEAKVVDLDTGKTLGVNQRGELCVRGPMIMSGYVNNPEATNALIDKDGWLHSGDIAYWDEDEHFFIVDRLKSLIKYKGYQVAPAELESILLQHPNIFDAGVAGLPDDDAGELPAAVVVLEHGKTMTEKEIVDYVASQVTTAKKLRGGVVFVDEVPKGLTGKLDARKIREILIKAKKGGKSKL
# [10] = system: Wnt5a (protein binding on small-molecule microarray); experiment: Wnt5a binders on small-molecule microarray, primary screen, biophysical, 635/667 nm fluorescence (AID 1142); conditions: 635 nm fluorescence, higher = more signal;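 further: fluorescence read at 667 nm with signal to noise per printed feature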
# [11] = cell viability in Huh7 cells, primary screen, cytotoxicity control for HCV replication inhibitor project, CellTiter-Glo luminescence, basal, 48 h (AID 1143); conditions: Huh7 HCV replicon, higher = more signal, called active from +8 up or from −8 down;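 further: Huh7 hepatoma cells carrying a hepatitis C replication reporter with no stimulus; test concentration not given here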
# [12] = P. aeruginosa biofilm formation inhibitors, primary screen, PAO1 strain, BacTiter-Glo luminescence, LB-PBS (AID 1144); conditions: 12 h, higher = more signal
# [13] = CREB reporter modulators without forskolin, primary screen, cell-based, PC12, CRE-LacZ reporter, unstimulated (AID 1145); conditions: no forskolin, luminescence, 4.5 h, higher = more signal, called active from +8 up or from −8 down
# [14] = CREB reporter modulators under forskolin, primary screen, cell-based, PC12, CRE-LacZ reporter, forskolin-stimulated (AID 1146); conditions: luminescence, 4.5 h, higher = more signal, called active from +8 up or from −8 down;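 further: PC12 cells with 6xCRE LacZ reporter stimulated by forskolin 10 µM; beta-galactosidase reporter signal reflecting CREB driven transcription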
# [15] = molecular target: Streptavidin (Streptomyces avidinii) (UniProt P22629); experiment: streptavidin binders on small-molecule microarray, primary screen, artefact control for SMM compound annotation, biophysical, 635/667 nm fluorescence (AID 1147); conditions: streptavidin binding, higher = more signal;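 further: signal reflects streptavidin binding to arrayed compounds as a control protein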
# Sequence of Streptavidin (Streptomyces avidinii) (P22629 whole entry, looked up): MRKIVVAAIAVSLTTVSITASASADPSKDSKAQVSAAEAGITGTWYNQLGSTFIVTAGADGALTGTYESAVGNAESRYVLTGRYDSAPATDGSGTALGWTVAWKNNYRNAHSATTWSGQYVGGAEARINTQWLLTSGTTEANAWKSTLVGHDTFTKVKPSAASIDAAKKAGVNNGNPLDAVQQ
# [16] = small-molecule binders of probe aInhba, primary screen, biochemical, small-molecule microarray, 635/667 nm fluorescence (AID 1148); conditions: higher = more signal;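 further: score merges 667nm spot fluorescence with signal-to-noise for antibody binding to printed compounds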
# Torsin-1A (Homo sapiens) [17] = molecular target: Torsin-1A (Homo sapiens) (UniProt O14656); experiment: torsin A binders from cell lysate, primary screen, small-molecule microarray, wild-type, 635/667 nm (AID 1149); conditions: COS7 hTOR1A-WT lysate, 635 nm fluorescence, higher = more signal
# Sequence of Torsin-1A (Homo sapiens) (O14656 whole entry, looked up): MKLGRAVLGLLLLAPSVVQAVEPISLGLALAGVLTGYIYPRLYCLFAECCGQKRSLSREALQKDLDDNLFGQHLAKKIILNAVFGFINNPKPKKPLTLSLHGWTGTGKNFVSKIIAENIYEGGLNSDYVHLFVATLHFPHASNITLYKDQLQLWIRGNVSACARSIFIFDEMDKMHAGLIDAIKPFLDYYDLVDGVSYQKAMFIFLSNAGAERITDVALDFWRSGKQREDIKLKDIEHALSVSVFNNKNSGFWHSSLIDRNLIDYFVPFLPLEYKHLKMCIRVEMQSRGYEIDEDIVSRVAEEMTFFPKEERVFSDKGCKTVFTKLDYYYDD
# Torsin-1A (Homo sapiens) [18] = molecular target: Torsin-1A (Homo sapiens) (UniProt O14656); experiment: small-molecule binders of mutant TOR1A in lysate, primary screen, cell lysate, small-molecule microarray, COS7 lysate, 635/667 nm fluorescence (AID 1150); conditions: COS7 hTOR1A mutant lysate, 635 nm fluorescence, higher = more signal;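 further: score pools 667 nm emission and signal to noise measuring lysate protein binding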
# [19] = system: Sonic hedgehog protein (Shh); experiment: small-molecule binders of Shh protein, primary screen, biochemical, small-molecule microarray, 635/667 nm fluorescence (AID 1151); conditions: small-molecule microarray binding, 635 nm fluorescence; higher = more signal;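 further: Shh protein binding to compounds spotted on small-molecule microarray slides; score combines spot fluorescence intensity with signal-to-noise across triplicate slides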
Compound,composite z-score [1],composite z-score [2],composite z-score [3],composite z-score [4],composite z-score [5],composite z-score [6],z-score [7],composite z-score (Lefty1),composite z-score [8],z-score [9],composite z-score [10],z-score [11],z-score [12],z-score [13],z-score [14],composite z-score [15],composite z-score [16],composite z-score (Torsin-1A (Homo sapiens) [17]),composite z-score (Torsin-1A (Homo sapiens) [18]),composite z-score [19]
C[C@@H]1ON(c2cccc(C(=O)OC(C)(C)C)c2)[C@H](c2ccc(Br)cc2)[C@H]1C(=O)N1C(=O)OC[C@H]1Cc1ccccc1,0.556,0.77,0.306,0.937,1.21,0.735,1.63,0.766,0.106,-0.68 (inactive),0.458,-0.242 (inactive),0.938 (inactive),1.49 (inactive),-0.278 (inactive),0.852,0.134,0.18,0.389,0.937
Cc1ccc(C(C)CC(O)C2C=CC3C(=O)N(c4ccccc4)C(=O)C3N2Nc2ccc([N+](=O)[O-])cc2)o1 (stereo not given),0.484,1.23,0.772,0.904,1.06,0.232,-0.828,-0.0023,0.646,1.45 (inactive),0.354,-0.344 (inactive),-0.99 (inactive),0.136 (inactive),0.812 (inactive),1.71,-0.0131,-0.344,0.222,0.442
C=C(CCCC)C(=O)CC[C@H](OC(=O)c1cccnc1)c1ccccc1OCCO,0.984,-0.513,0.0467,-0.633,0.537,1.32,1.08,0.785,0.14,-0.288 (inactive),0.218,-2.15 (inactive),-0.0162 (inactive),2.21 (inactive),1.94 (inactive),-0.423,-0.128,1.07,0.218,0.552
COCCOC(=O)N1C(=O)[C@@]2(c3ccccc31)[C@H](c1ccccc1OCCO)N1[C@H](c3ccccc3)[C@H](c3ccccc3)OC(=O)[C@H]1[C@@H]2C(=O)Nc1nc2ccccc2s1,1.04,1.19,0.445,0.994,1.35,1.03,-1.91,1.34,1.18,-2.37 (inactive),0.212,-3.78 (inactive),-0.868 (inactive),-0.0566 (inactive),2.86 (inactive),1.14,0.113,0.421,1.25,1.81
O=C(NCc1ccccc1)[C@@]1(CCS(=O)(=O)c2ccccc2)N=C(c2ccc(OCCCO)cc2)O[C@H]1c1ccccc1,1.52,1.26,0.54,0.994,1.21,-0.0657,-0.346,0.116,1.1,0.548 (inactive),0.794,-2.09 (inactive),-0.847 (inactive),-0.435 (inactive),-0.516 (inactive),1.8,0.212,1.35,1.16,-0.756
C=CCOC(=O)[C@@H]1[C@H]2C(=O)O[C@H](c3ccccc3)[C@H](c3ccccc3)N2[C@H](c2ccc(OCCOC(=O)[C@@H]3C[C@@H]4C(=O)N5CCC[C@H]5C(=O)N4[C@@H]3c3ccc(O)cc3)cc2)[C@@]12C(=O)Nc1ccc(I)cc12,0.426,1.19,0.928,0.837,1.29,1.2,-1.58,0.793,0.635,-0.291 (inactive),0.0017,-1.51 (inactive),-1.72 (inactive),-1.48 (inactive),-1.75 (inactive),1.11,-0.101,0.711,0.878,1.82
COc1ccc([Si](C)(C)[C@H]2[C@H](CCO)O[C@@]3(C(=O)N(Cc4ccc(N5C(=O)COc6ccccc65)cc4)c4ccccc43)[C@@H]2C)cc1,1.04,0.0091,-0.187,0.27,-0.566,-0.684,0.272,-0.072,0.484,0.0706 (inactive),-0.516,-6.62 (inactive),-1.32 (inactive),-0.766 (inactive),-0.706 (inactive),-0.314,-0.128,-1.06,-0.89,-0.15
COCCOC(=O)N1C(=O)[C@@]2(c3cc(C#CCCO)ccc31)[C@H](c1ccc(OCCO)cc1)N1[C@H](c3ccccc3)[C@H](c3ccccc3)OC(=O)[C@H]1[C@@H]2C(=O)N1CCN(c2ncccn2)CC1,1.05,1.18,0.307,0.756,1.3,1.32,-1.04,1.37,0.624,-0.836 (inactive),-0.0738,-0.361 (inactive),0.97 (inactive),0.334 (inactive),0.653 (inactive),0.782,0.0947,0.546,0.28,1.43
COC(=O)[C@@]1(Cc2ccccc2)[C@H]2c3cc(C(=O)N4CCCC4)n(CC4CC4)c3C[C@H]2CN1C(=O)c1ccccc1,1.13,1.2,0.885,0.643,0.76,-0.031,-0.641,0.206,0.847,1.42 (inactive),0.918,-3.64 (inactive),0.798 (inactive),0.587 (inactive),0.847 (inactive),0.907,1.06,0.256,0.0577,-0.151
Cc1ccc(S[C@]2(C(=O)NCCN3CCOCC3)CC(=O)N(Cc3ccccc3)[C@@H]2c2ccc(CO)cc2I)cc1,1.75,-0.104,0.217,-1.42,-0.422,-1.2,0.0777,-1.08,-0.592,0.4 (inactive),0.0376,-5.17 (inactive),-0.779 (inactive),-0.114 (inactive),1.8 (inactive),-0.755,-0.0719,-1.46,0.59,-0.685
